Data published in PubChem BioAssay AID485 (The Scripps Research Institute Molecular Screening Center, 2006).
Among all 170,000 compounds or so, about 460 (0.27%) were called active.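 Rule for the calls: active = inhibition above the plate cutoff, the mean inhibition of test wells on that plate plus 3 SD (cut at about 28% in these data); inactive = the rest.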 Shown is part of a subset that was picked to be rich in actives.

Biological target: Sphingosine 1-phosphate receptor 3 (Homo sapiens) (UniProt Q99500)
Test: inhibition of S1P-stimulated S1P3 activation – cell-based, primary screen (AID 485);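 note: cells challenged with S1P at its EC80 of 0.8 µM; blue over green emission ratio from cleaved BLA substrate after 4 h stimulation; 0% = S1P-stimulated wells and 100% = unstimulated DMSO-only wells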
Conditions: CHO S1P3 NFAT-BLA reporter, FRET fluorescence, antagonist mode; at 4.98 µM; stronger effect = higher value

Sequence of Sphingosine 1-phosphate receptor 3 (Homo sapiens) (Q99500 whole entry, looked up): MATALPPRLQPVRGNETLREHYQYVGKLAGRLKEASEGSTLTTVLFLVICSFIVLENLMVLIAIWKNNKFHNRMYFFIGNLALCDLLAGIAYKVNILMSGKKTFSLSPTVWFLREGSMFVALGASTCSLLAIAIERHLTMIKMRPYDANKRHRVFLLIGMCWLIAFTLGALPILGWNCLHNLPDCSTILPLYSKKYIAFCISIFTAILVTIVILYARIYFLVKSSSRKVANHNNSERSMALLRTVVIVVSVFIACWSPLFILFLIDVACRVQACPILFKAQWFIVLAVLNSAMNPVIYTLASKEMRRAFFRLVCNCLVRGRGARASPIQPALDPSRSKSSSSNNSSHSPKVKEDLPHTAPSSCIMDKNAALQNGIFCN

| SMILES | inhibition |
| --- | --- |
| COc1ccc(CN2C(=O)C(C)S/C2=N/N=C/c2ccco2)cc1 (centres undefined) | -5.66% (inactive) |
| CN(C)CCCN(Cc1cc2cc3c(cc2[nH]c1=O)OCCO3)C(=O)NC1CCCCC1 | -12.8% (inactive) |
| O=C(Nc1ccc2oc(-c3ccccc3F)nc2c1)c1ccco1 | -11.6% (inactive) |
| O=C(Nc1ccc(N2CCOCC2)nc1)c1c(F)cccc1F | 6.79% (inactive) |
| CCOc1cc(N2CCOCC2)c(OCC)cc1NC(=O)c1ccc(C)s1 | 2.86% (inactive) |
| COc1ccc(NC(=O)CN2C(=O)CSC2=O)cc1 | 4.71% (inactive) |
| CCNc1nc(Oc2ccc(C(=O)OC)cc2)nc(N2CCOCC2)n1 | -9.79% (inactive) |
| CC(=O)c1c(C)[nH]c(C(=O)COC(=O)c2cccc(S(=O)(=O)N(C)c3ccccc3)c2)c1C | 37.9% (active) |
| C=CCN1CC(C)/C(=N\O)CC1C (centres undefined) | -3.95% (inactive) |
| Nc1nc(NCC2CCCO2)nc(Nc2ccccc2F)c1[N+](=O)[O-] (centres undefined) | 6.85% (inactive) |
| Cc1ccc(-n2ncc3c(N4CCN(c5ccc(F)cc5)CC4)ncnc32)c(C)c1 | 27.2% (inactive) |
| CSc1ccc(CN(C)CC(=O)NCc2ccc(F)cc2)cc1 | 30.2% (active) |
| CCn1ccnc1CN1CCCC(C(=O)c2ccc3c4c(cccc24)CC3)C1 (centres undefined) | -14.3% (inactive) |
| O=C(NCc1nnc(SCC(=O)N2CCCc3ccccc32)o1)c1ccccc1F | -7.71% (inactive) |
| CCN(CCn1cccn1)Cc1cn[nH]c1-c1ccc(OC)cc1F | -12.8% (inactive) |
| COCCCNC(=O)Cn1c(=O)n(Cc2ccccc2Cl)c(=O)c2cc(OC)c(OC)cc21 | -15.6% (inactive) |
| O=C(Nc1ccccc1Cl)c1ccc2nsnc2c1 | 0.3% (inactive) |
| O=C(CSc1nc2ccccc2[nH]1)c1cccs1 | -5% (inactive) |
| O=C(N/N=C/c1c[nH]c2ccccc12)c1cc2ccccc2o1 | -11.5% (inactive) |
| Oc1c(Br)cc(/C=N/NC(=S)NCC2CCCO2)cc1Br (centres undefined) | 0.61% (inactive) |
| CCCCC(=O)NCc1ccc(F)cc1 | 6.82% (inactive) |
| CC(CNS(=O)(=O)c1ccc(Br)cc1)CN(C)C (centres undefined) | -2.53% (inactive) |
| CC(C)C(=O)Nc1ccc2oc(=O)ccc2c1 | -11.4% (inactive) |
| CNC(=O)Nc1cc(C(C)(C)C)no1 | 92.8% (active) |

| SMILES | inhibition |
| --- | --- |
| Cc1ccc(S(=O)(=O)N(C)C)cc1NC(=O)c1n[nH]c(=O)c2ccccc12 | -6.86% (inactive) |
| CCOC(=O)CC1C(=O)NCCN1c1nc2c(C)cccn2c(=O)c1/C=C1\SC(=S)N(C(C)CC)C1=O (centres undefined) | 29.7% (active) |
| CCOc1ccc2sc(NS(=O)(=O)c3ccc(N)cc3)nc2c1 | -8.22% (inactive) |
| CCOC(=O)C1=C(C)NC(C)=C(C(=O)OCC)C1c1ccccn1 | -28.6% (inactive) |
| Cc1cc(=O)oc2cc(OCCC[n+]3ccccc3)ccc12 | 0.67% (inactive) |
| CC(NC(=O)C(=O)N/N=C/c1ccc(Cl)cc1)c1ccccc1 (centres undefined) | -3.11% (inactive) |
| CCOC(=O)c1c(C)[nH]c(C2=NNC(=NC(C)COC)SC2)c1C (centres undefined) | -26% (inactive) |
| Cc1cccc2c1N(CCOc1ccccc1)C(=O)C2=O | -6.34% (inactive) |
| Cc1cc(=O)oc2cc(OCC(=O)Nc3nnc(C4CC4)s3)ccc12 | 6.03% (inactive) |
| CN1C=CC=C/C1=C1\SC(=S)N(Cc2ccccc2)C1=O | -8.73% (inactive) |
| O=Cc1ccc(OCc2cn3ccccc3n2)cc1 | -13.1% (inactive) |
| O=C(CCCl)Nc1ccc(S(=O)(=O)NCc2ccco2)cc1 | -8.65% (inactive) |
| Cc1ccc(S(=O)(=O)N(CC(=O)NN=C2CCN(C)CC2)c2ccc(F)cc2)cc1 | 4.23% (inactive) |
| COc1ccc(C2=NN(c3nc4ccccc4s3)C(=O)C2)cc1 | -9.89% (inactive) |
| CCN(CC)c1ccc2c(Nc3ccccc3)c(C=O)c(=O)oc2c1 | 6.07% (inactive) |
| OCCC1CN(Cc2ccccc2-c2ccco2)CCN1Cc1ccsc1 (centres undefined) | -6.06% (inactive) |
| CCn1c(-c2cccnc2Cl)nc2cc(C)c(C)cc21 | -10.7% (inactive) |
| Nc1nc(SC23CC4CC(CC(C4)C2)C3)ns1 | -0.08% (inactive) |
| Cc1c(NC(=O)C(=O)N/N=C/c2cccs2)c(=O)n(-c2ccccc2)n1C | -2.98% (inactive) |
| O=C(c1ccc(F)cc1)n1cc(C(=S)N2CCOCC2)c2ccccc21 | 16.1% (inactive) |
| Nc1cc(C(F)(F)F)ccc1N1CCOCC1 | 8.92% (inactive) |
| COc1cccc(Nc2nnc(SCC(=O)N3CC(=O)Nc4ccccc43)s2)c1 | 1.32% (inactive) |
| COc1ccc(CNC(=O)CCC(=O)Nc2nnc(C(C)C)s2)cc1 | -0.16% (inactive) |
| Cc1nc2cc(NC(=O)NC3CC3)ccc2n1C | -13.8% (inactive) |

| SMILES | inhibition |
| --- | --- |
| Cc1ccc(SCCN2C(=O)NC(C)(C)C2=O)cc1 | -2.4% (inactive) |
| COc1cc(OC)cc(/C(N)=N/O)c1 | 9.29% (inactive) |
| CC1=NNC(=O)C1CC(=O)N/N=C/c1ccncc1 (centres undefined) | -24.4% (inactive) |
| CC(=O)NC(=S)NNC(=O)c1ccc(Br)cc1 | -11.1% (inactive) |
| O=C(Cc1ccccc1)NCc1ccc(F)cc1 | -11% (inactive) |
| O=C(O)c1ccccc1OCc1ccccc1Cl | 8.64% (inactive) |
| COc1ccc(N=C(C)c2sc3ccccc3c2O)cc1 | 6.44% (inactive) |
| CCOC(=O)C1=C(C)NC(=O)NC1c1ccccc1 (centres undefined) | -9.13% (inactive) |
| CC(C)Oc1ccc(CCC(=O)NNC(=S)NCc2ccccc2)cc1 | 11.1% (inactive) |
| CN(CC(=O)Nc1cccc(F)c1)CC(=O)Nc1cccc([N+](=O)[O-])c1 | -5.5% (inactive) |
| COc1ccc(/C=C/CN2CCCC(C(=O)c3cc(F)ccc3F)C2)cc1 (centres undefined) | -10.6% (inactive) |
| CC(C)NC(=O)/C(C#N)=C\c1ccc(N(C)C)c(Br)c1 | -16.2% (inactive) |
| NS(=O)(=O)c1ccc(CNC(=O)c2cnccn2)cc1 | -4% (inactive) |
| COc1ccccc1NC(=O)c1c(Br)cnn1C | 2.9% (inactive) |
| CC(C)Oc1ccccc1C(=O)NC(CO)C(=O)O (centres undefined) | 28.6% (active) |
| Cc1cc(/C=N/NC(=O)c2cccnc2)c(C)n1CC(C)C | 4.4% (inactive) |
| O=C(NNC(=O)c1ccccc1[N+](=O)[O-])Nc1ccccc1C(F)(F)F | -5.24% (inactive) |
| Cn1c(C(=O)O)ccc1S(=O)(=O)N(Cc1ccccc1)Cc1ccccc1 | 3.65% (inactive) |
| COc1ccc(NC(=O)C2CCC(CNc3c(N4CCCCC4)c(=O)c3=O)CC2)c(OC)c1 (centres undefined) | -5.91% (inactive) |
| Cc1ccc(NC(=O)CN(C)CC(=O)Nc2cccc(F)c2)cc1[N+](=O)[O-] | 29.9% (active) |
| CCc1ccc(S(=O)(=O)NCC(O)COc2ccc(OC)cc2)cc1 (centres undefined) | 11.9% (inactive) |
| CC1C(=O)NC(=O)C1c1ccccc1 (centres undefined) | 5.96% (inactive) |
| COc1ccc(-n2cc(CN(C)Cc3n[nH]c(=O)[nH]3)c(-c3cccc(F)c3)n2)cc1 | 0.22% (inactive) |
| CCn1c(=O)c([N+](=O)[O-])c(NCc2ccc3c(c2)OCO3)c2ccccc21 | -5.99% (inactive) |

| SMILES | inhibition |
| --- | --- |
| COc1ccc(CS(=O)/C(Cl)=C(/Cl)C(=O)Nc2ccc(OC)nc2)cc1 (centres undefined) | 56.4% (active) |
| CCCCCC1CCC(c2nnc(SCC(C)=O)o2)CC1 (centres undefined) | -22.3% (inactive) |
| CCN1/C(=C/c2ccc3ccc(C)cc3[n+]2CC)Sc2ccccc21 | 25.1% (inactive) |
| C=CCN(c1ccccc1C(=O)NCC(=O)OCC)S(=O)(=O)c1ccc(C)cc1 | 3.85% (inactive) |
| O=C(Nc1cccc2c1N(C(=O)c1ccco1)CCC2)c1ccco1 | -8.57% (inactive) |
| O=C(NCc1cccnc1)C(=O)Nc1nc(-c2ccccc2)cs1 | 10.3% (inactive) |
| CC(C)CNC(=O)C(=O)NCc1ccccc1 | 1.01% (inactive) |
| C/C(CC(=O)Nc1cccc(C(F)(F)F)c1)=N\NC(=O)C(=O)NCC(C)C | -5.61% (inactive) |
| CCOC(=O)N1CCN(c2c(NCCN3CCN(c4ccccc4F)CC3)c(=O)c2=O)CC1 | -1.55% (inactive) |
| CCc1ccc(Nc2nnc(SCC(=O)c3ccc4c(c3)NC(=O)CO4)s2)cc1 | -5.18% (inactive) |
| COc1ccc(C)cc1NC(=O)C(OC(=O)c1cccc(S(=O)(=O)N(C)c2ccccc2)c1)c1ccccc1 (centres undefined) | -3.14% (inactive) |
| O=C(NCC(c1cccs1)N1CCOCC1)c1cc(-c2ccccn2)nc2ccccc12 (centres undefined) | -2.5% (inactive) |
| COc1cc2c(cc1O)[C@H](Cc1ccc(Oc3cc(C[C@@H]4NCCc5cc(OC)c(O)cc54)ccc3O)cc1)NCC2 | -12.9% (inactive) |
| Cc1ccc(NC(=O)C/C(N)=N/O)cc1Cl | -2.94% (inactive) |
| Cc1cc(C)n(CC(C)NCc2c(C(=O)N3CCOCC3)nc3c(C)cccn23)n1 (centres undefined) | 16% (inactive) |
| Brc1ccc(-c2nn[nH]n2)cc1 | -7.13% (inactive) |
| O=C(NCc1ccco1)C1CCCN1S(=O)(=O)c1ccccc1C(F)(F)F (centres undefined) | 5.85% (inactive) |
| CCOC(=O)c1c(N)sc2c1CCCC2=O | 8.9% (inactive) |
| CCC(CC)c1nnc(NC(=O)c2nn(C)c(=O)c3ccccc23)s1 | -16.1% (inactive) |
| O=C(Nc1ccccc1)Nc1nc2ccccc2s1 | 6.66% (inactive) |
| N#CCCCn1c(O)c(N=NC(=O)C(O)c2ccccc2)c2ccccc21 (centres undefined) | 5.47% (inactive) |
| Nc1c(C(=O)c2cccs2)sc2nsc(SCCN3CCCCC3)c12 | 28.7% (active) |
